In ChEMBL document CHEMBL3433997, “St. Jude Leishmania screening dataset” (2016) one finds inhibition data, which are given here for 39 molecules.

Usually inhibition stands for the change of the read-out against control, counted positive when it falls.

Several values for one entry are separate records, joined by “and”; a condition that tells them apart may be missing. Equal entries are not always repeated.

This assay addresses Hexose transporter 1 (Plasmodium falciparum) (UniProt O97467). The assay is described as follows: ST_JUDE_LEISH: Cytotoxicity at 2uM final concentration against transgenic Leishmania Mexicana promastigotes LmPfHT that are glucose transport deficient and complemented with the Plasmodium falciparum hexose transporter. Activity is measured by DNA content using SYBR green in vitro. It is filed as functional.
For the molecule `C=C[C@H]1CN2CC[C@H]1C[C@H]2[C@H](O)c1ccnc2ccccc12`, the inhibition is 1.87%.

For the molecule `CCCCCCC(CC)c1cc(O)c2c(c1)OC(C)(C)c1ccncc1-2` (centres undefined), the inhibition stood at 2.42%.

On to `O=C(C=C1c2ccccc2-c2ccccc21)NC1CCC(CN2CCC(c3c[nH]c4ccccc34)CC2)CC1` (centres undefined), for which the inhibition is 0.36% and -1.31%.

Regarding `CC[C@H]1CN2CC[C@H]1C[C@H]2[C@H](O)c1cc(-c2ccc(C)cc2)nc2ccc(OC)cc12`, the inhibition stood at 0.47%.

Regarding `S=C(NCCc1ccc(Cl)cc1)NC1CCC(CN2CCC(c3c[nH]c4ccccc34)CC2)CC1` (centres undefined), the inhibition is 0.01% and 3.61%.

Turning to `Cc1[nH]c2ccc(O)cc2c1C1CCN(CC2CCC(NC(=O)/C=C/c3ccc(Cl)c(Cl)c3)CC2)CC1` (centres undefined), the inhibition worked out at 0.95%.

In the case of `CCOC(=O)c1c(CN2CCN(C)CC2)n(Cc2ccccc2)c2cc(Br)c(O)cc12`, the inhibition is 16.7%.

Take `CC[C@H]1CN2CC[C@H]1C[C@H]2[C@H](O)c1cc(/C=C/c2ccccc2)nc2ccc(OC)cc12`: the inhibition was -0.83%.

For `C=C[C@H]1CN2CC[C@H]1C[C@H]2[C@H](O)c1cc(-c2ccc(Cl)cc2)nc2ccc(OC)cc12`, the inhibition came to 1.72%.

On to `CCCCC/C=C/C(=O)NC1CCC(CN2CCC(c3c[nH]c4ccccc34)CC2)CC1` (centres undefined), for which the inhibition was found to be 2.43%.

As to `CC(Cc1ccc(SC(C)(C)C)cc1)NCC(O)c1cccc(Cl)c1` (centres undefined), the inhibition was -2.57%.

In the case of `Cc1cc2ccc(CNCCc3ccccc3Br)cc2nc1N`, the inhibition is 2.77%.

With `Oc1ccc(Cl)cc1CN1CCC(CCOC(c2ccccc2)c2ccccc2)CC1`, the inhibition was determined as 9.6%.

For `CCN(Cc1ccccc1)CC(O)c1ccc(Cl)c(Cl)c1` (centres undefined), the inhibition was 0.62%.

Consider `COC(=O)CN(C(=O)/C=C/c1ccc(Cl)c(Cl)c1)C1CCC(CN2CCC(c3c[nH]c4ccccc34)CC2)CC1` (centres undefined), for which the inhibition was found to be 4.03%.

As for `CN1CC[C@H](N(Cc2ccccc2F)c2ccc(C#N)c(Cl)c2)C1`, the inhibition is 3.02%.

In the case of `COCCNCc1cccc(-c2cccc(CN(C(=O)Nc3ccccc3)C3CCN(Cc4ccccc4)CC3)c2)c1`, the inhibition was determined as 2.07%.

In the case of `CN(c1ccc(NC(=O)CCOc2ccccc2)cc1)C1CCN(Cc2cccc(O)c2)CC1`, the inhibition is -0.45%.

In the case of `Cc1[nH]c2ccccc2c1C1CCN(CC2CCC(NC(=O)/C=C/c3ccc(Cl)c(Cl)c3)CC2)CC1` (centres undefined), the inhibition is 6.35%.

For `O=C(C=Cc1ccccc1O)N1CCC(CN2CCC(c3c[nH]c4ccccc34)CC2)CC1`, the inhibition amounted to 2.2%.

For `CCCCn1c(C)c(C(=O)OCC)c2cc(OC(C)=O)c(Br)cc21`, the inhibition was determined as 1.76%.

As to `CN(c1cc(NC(=O)c2ccc(F)cc2)ccn1)C1CCN(Cc2cccc(F)c2)CC1`, the inhibition came to 6.07%.

As to `CC[C@H]1CN2CC[C@H]1C[C@@H]2[C@H](O)c1ccnc2ccc(O)cc12`, the inhibition was -0.85%.

For the molecule `C/C=C1/CN2CC[C@H]1C[C@H]2[C@H](O)c1ccnc2ccc(O)cc12`, the inhibition was -1.31%.

For `O=C(/C=C/c1cc(F)c(F)cc1F)N1CCC(CN2CCC(c3c[nH]c4ccccc34)CC2)CC1`, the inhibition is 1.36%.

`CC(C)(C)c1ccc(Cn2nc(C(=O)N3CCN(C(=O)C4CCCO4)CC3)c3ccccc32)cc1` (centres undefined): the inhibition stood at 0.1%.

Consider `O=[N+]([O-])c1ccc(Oc2c(Cl)cc(S(=O)(=O)N3CCC(CN4CCC(c5c[nH]c6ccccc56)CC4)CC3)cc2Cl)c(Cl)c1`, for which the inhibition worked out at 0.25%.

On to `CCOc1ccc(Br)cc1/C=C/C(=O)Nc1ccc2c(c1)C1CCC2N1C` (centres undefined), for which the inhibition was 0.43%.

For the molecule `CSc1nccc(-c2ccc(S(=O)(=O)NC3CCC(CN4CCC(c5c[nH]c6ccccc56)CC4)CC3)s2)n1` (centres undefined), the inhibition was 0.65% and 1.79%.

Take `C=CCOc1ccccc1CNCC(O)c1cccc(C(F)(F)F)c1` (centres undefined): the inhibition is 3.47%.

On to `CC(Cc1ccc(OCc2ccccc2)cc1)NCC(O)c1cccc(Cl)c1` (centres undefined), for which the inhibition amounted to 3.61%.

Take `CC(C)CNCc1ccc(-c2ccc(CN(C(=O)NC3CCCCC3)C3CCN(Cc4ccccc4)CC3)cc2)cc1`: the inhibition amounted to 3.25%.

With `COC(=O)c1ccc(CC(C)NCC(O)c2ccccc2Cl)cc1` (centres undefined), the inhibition is 0.22%.

`Cc1[nH]c2ccc(NS(C)(=O)=O)cc2c1C1CCN(CC2CCN(C(=O)/C=C/c3ccc(Cl)c(Cl)c3)CC2)CC1`: the inhibition was 1.08%.

Take `CCCCCC(C)C(C)c1cc(O)c2c(c1)OC1(C(C)C)CC(O)C(C)C2C1` (centres undefined): the inhibition is 5.5%.

Turning to `O=C(NCCC1CCN(CCc2c[nH]c3ccccc23)CC1)Nc1ccc(Cl)c(Cl)c1`, the inhibition came to 2.49%.

`O=C(NC1CCC(CN2CCC(c3c[nH]c4ccccc34)CC2)CC1)c1ccc(-c2ccccc2[N+](=O)[O-])o1` (centres undefined): the inhibition came out at 1.85%.

With `O=C(Nc1ccc(Cl)c(Cl)c1)N1CCC(CN2CCC(c3c[nH]c4ccccc34)CC2)CC1`, the inhibition was 5.01%.

With `O=C(/C=C/c1ccc(F)c(C(F)(F)F)c1)N1CCC(CN2CCC(c3c[nH]c4ccccc34)CC2)CC1`, the inhibition was found to be 0.53%.
